PMC7862700, “An all-to-all approach to the identification of sequence-specific readers for epigenetic DNA modifications on cytosine”

How the values were obtained:
Assay in all cases: DAPPL (digital affinity profiling via proximity ligation, sequencing); 10 mM Tris-HCl pH 7.5, 50 mM NaCl, 1 mM DTT, 4% glycerol, room temperature, 30 min; GST-TFs on glutathione beads, 16-mer random dsDNA library, 0.1% formaldehyde crosslink after washing; high values mean tight binding
FEV = biological target: T1, FEV (Homo sapiens, UniProt Q99581 1-238); details: protein: recombinant; tags: N-terminal GST; dsDNA, one strand shown
T1 sequence: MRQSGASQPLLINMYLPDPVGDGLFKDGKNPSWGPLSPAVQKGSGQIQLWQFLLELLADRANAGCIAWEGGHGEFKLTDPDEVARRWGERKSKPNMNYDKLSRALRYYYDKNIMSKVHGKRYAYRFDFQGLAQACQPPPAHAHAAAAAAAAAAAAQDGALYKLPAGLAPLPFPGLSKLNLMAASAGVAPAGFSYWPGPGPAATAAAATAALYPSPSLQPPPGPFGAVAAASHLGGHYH
Method in brief: (§1)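 Beads coated with glutathione captured GST-fused human transcription factors that had been expressed in yeast, and the factors were then given DNA barcodes and pooled with a tag-only sample. The pools were incubated with 200 nmole of a random double-stranded 16-mer DNA library in Tris/NaCl/DTT/glycerol buffer for 30 min at room temperature, washed, crosslinked with 0.1% formaldehyde and proximity-ligated with BsaI/T4 ligase at 37 °C for 1 h. PCR amplification and Illumina NextSeq500 sequencing came last. Binding signal is each hexamer's read frequency for a factor divided by its frequency for the tag-only sample.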

ETV5 = ETV5 (Homo sapiens, UniProt P41161 1-510); details: protein: recombinant; tags: N-terminal GST; dsDNA, one strand shown
Sequence of ETV5 (P41161 whole entry): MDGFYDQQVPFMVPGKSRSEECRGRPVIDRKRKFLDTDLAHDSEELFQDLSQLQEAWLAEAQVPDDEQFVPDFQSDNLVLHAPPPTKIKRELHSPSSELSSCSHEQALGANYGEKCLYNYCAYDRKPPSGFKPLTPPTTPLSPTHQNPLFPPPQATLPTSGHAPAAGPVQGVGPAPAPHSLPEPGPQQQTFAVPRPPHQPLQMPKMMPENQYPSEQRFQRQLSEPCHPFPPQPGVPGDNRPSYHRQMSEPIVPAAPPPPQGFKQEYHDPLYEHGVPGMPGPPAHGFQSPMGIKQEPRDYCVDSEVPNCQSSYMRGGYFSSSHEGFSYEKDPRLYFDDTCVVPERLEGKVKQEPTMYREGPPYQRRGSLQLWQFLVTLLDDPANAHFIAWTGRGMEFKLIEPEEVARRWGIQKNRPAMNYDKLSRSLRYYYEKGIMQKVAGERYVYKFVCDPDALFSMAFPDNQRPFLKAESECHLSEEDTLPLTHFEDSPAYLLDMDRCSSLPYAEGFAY
Method in brief: as §1

HSF1 = HSF1 (Homo sapiens, UniProt Q00613 1-529); details: protein: recombinant; tags: N-terminal GST; chain copies: 3; dsDNA, one strand shown
Sequence of HSF1 (Q00613 whole entry): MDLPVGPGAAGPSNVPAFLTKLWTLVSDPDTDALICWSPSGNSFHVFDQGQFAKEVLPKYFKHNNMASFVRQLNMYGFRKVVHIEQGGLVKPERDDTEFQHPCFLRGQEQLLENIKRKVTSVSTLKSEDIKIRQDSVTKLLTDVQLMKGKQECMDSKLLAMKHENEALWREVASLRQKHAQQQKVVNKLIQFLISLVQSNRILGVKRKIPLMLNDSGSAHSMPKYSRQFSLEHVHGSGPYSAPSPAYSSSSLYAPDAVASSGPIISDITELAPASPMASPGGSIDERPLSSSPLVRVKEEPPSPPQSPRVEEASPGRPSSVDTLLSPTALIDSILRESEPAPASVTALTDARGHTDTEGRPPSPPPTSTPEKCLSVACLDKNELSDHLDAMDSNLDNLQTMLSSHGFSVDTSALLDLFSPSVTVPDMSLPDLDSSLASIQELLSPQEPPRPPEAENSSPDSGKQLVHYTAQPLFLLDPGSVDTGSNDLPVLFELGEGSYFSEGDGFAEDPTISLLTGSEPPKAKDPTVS
Method in brief: as §1

SPIC = biological target: T2, SPIC (Homo sapiens, UniProt Q8N5J4 1-248); details: protein: recombinant; tags: N-terminal GST; dsDNA, one strand shown
T2 sequence: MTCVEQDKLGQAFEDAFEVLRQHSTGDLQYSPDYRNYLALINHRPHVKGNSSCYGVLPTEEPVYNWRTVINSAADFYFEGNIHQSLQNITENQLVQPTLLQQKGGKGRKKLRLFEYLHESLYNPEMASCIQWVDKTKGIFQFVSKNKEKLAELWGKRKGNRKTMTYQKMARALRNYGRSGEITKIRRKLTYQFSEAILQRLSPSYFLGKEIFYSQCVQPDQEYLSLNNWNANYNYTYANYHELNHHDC
Method in brief: as §1

ELF4 = ELF4 (Homo sapiens, UniProt Q99607 1-663); details: protein: recombinant; tags: N-terminal GST; dsDNA, one strand shown
Sequence of ELF4 (Q99607 whole entry): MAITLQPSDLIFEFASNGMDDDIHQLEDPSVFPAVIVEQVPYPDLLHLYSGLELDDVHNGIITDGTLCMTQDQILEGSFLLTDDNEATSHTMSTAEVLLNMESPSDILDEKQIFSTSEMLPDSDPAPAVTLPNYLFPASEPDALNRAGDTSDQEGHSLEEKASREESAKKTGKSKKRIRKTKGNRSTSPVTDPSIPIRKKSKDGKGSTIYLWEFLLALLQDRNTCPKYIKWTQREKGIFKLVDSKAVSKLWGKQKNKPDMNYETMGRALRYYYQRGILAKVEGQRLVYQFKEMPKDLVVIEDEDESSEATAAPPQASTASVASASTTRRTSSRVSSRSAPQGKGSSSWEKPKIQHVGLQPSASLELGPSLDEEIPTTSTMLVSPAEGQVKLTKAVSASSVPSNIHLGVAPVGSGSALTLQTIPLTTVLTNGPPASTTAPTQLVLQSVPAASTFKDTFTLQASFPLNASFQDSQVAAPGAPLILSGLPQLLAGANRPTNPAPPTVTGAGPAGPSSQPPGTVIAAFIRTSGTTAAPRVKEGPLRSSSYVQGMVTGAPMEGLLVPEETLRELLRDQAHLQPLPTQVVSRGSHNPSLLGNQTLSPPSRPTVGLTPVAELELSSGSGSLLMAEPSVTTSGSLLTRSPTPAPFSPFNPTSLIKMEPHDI
Method in brief: as §1

ELK4 = biological target: T3, ELK4 (Homo sapiens, UniProt P28324-2 1-405); details: protein: recombinant; tags: N-terminal GST; dsDNA, one strand shown
T3 sequence: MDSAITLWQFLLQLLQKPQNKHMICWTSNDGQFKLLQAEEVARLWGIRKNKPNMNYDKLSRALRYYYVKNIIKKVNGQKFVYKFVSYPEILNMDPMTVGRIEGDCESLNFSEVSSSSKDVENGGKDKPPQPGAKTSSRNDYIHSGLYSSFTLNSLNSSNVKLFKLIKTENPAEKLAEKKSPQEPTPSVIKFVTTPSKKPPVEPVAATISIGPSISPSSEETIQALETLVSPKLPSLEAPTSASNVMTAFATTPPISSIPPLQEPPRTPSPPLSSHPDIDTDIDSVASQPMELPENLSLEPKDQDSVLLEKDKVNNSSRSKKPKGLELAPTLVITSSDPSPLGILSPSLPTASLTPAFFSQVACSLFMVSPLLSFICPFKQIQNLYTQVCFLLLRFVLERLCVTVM
Method in brief: as §1

ETV2 = biological target: T4, ETV2 (Homo sapiens, UniProt O00321 1-342); details: protein: recombinant; tags: N-terminal GST; dsDNA, one strand shown
T4 sequence: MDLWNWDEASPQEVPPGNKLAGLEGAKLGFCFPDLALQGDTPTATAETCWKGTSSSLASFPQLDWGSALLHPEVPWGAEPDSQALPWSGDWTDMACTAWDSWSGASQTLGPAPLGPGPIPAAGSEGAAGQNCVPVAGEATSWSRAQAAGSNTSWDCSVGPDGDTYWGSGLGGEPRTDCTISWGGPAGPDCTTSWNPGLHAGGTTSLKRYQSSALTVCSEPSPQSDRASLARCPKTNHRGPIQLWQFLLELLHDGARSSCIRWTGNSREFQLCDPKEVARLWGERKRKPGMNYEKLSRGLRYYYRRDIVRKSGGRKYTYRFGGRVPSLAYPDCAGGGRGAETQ
Method in brief: as §1

ELF3 = biological target: T5, ELF3 (Homo sapiens, UniProt P78545 1-371); details: protein: recombinant; tags: N-terminal GST; dsDNA, one strand shown
T5 sequence: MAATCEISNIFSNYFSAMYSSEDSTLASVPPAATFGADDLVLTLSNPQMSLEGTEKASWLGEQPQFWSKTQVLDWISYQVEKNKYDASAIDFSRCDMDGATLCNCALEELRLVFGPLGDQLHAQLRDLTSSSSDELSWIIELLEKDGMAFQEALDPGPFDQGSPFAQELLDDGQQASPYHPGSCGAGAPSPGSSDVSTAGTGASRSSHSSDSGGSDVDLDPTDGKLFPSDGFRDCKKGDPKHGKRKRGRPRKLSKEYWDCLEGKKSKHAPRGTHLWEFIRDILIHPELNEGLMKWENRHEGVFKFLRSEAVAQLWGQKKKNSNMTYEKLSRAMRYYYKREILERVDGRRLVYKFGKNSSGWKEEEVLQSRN
Method in brief: as §1

CRX = CRX (Homo sapiens, UniProt O43186 1-299); details: protein: recombinant; tags: N-terminal GST; dsDNA, one strand shown
Sequence of CRX (O43186 whole entry): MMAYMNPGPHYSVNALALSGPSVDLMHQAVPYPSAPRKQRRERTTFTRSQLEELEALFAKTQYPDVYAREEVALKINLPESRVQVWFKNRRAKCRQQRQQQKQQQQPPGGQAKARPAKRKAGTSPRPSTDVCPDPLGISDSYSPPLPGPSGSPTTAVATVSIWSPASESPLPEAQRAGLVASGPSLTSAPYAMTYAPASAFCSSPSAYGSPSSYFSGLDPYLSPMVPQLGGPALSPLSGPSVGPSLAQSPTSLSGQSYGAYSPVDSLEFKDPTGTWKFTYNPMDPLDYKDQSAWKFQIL
Method in brief: as §1

ETV1 = ETV1 (Homo sapiens, UniProt P50549 1-477); details: protein: recombinant; tags: N-terminal GST; dsDNA, one strand shown
Sequence of ETV1 (P50549 whole entry): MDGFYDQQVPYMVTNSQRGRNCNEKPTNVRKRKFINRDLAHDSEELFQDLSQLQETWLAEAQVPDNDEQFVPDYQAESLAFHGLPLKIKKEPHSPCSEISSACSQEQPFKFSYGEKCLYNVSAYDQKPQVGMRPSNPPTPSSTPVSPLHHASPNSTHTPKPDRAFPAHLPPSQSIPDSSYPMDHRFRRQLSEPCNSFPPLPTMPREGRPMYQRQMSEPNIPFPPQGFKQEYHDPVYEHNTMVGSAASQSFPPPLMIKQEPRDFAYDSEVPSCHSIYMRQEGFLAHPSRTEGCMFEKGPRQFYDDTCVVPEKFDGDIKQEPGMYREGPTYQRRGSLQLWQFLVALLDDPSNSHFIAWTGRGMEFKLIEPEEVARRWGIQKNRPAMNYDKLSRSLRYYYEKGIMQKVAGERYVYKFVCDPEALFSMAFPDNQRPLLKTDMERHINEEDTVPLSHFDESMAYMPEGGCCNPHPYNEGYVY
Method in brief: as §1

ERF = biological target: T6, ERF (Homo sapiens, UniProt P50548 1-548); details: protein: recombinant; tags: N-terminal GST; dsDNA, one strand shown
T6 sequence: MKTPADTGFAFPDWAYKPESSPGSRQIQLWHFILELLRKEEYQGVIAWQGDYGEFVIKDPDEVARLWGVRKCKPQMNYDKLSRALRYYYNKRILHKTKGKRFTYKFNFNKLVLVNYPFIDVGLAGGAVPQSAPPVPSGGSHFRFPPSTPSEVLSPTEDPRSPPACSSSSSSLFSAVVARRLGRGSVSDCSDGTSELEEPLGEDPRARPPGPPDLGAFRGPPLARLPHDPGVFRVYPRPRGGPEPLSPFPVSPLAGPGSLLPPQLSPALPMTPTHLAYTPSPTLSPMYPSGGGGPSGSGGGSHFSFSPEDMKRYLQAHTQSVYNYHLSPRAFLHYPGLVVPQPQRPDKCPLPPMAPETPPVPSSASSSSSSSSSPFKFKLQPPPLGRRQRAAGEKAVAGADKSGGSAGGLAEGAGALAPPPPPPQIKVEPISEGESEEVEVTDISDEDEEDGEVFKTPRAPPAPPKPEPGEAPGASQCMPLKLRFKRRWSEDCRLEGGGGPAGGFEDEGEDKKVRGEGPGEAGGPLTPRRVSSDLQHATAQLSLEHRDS
Method in brief: as §1

ETV3L = biological target: T7, ETV3L (Homo sapiens, UniProt Q6ZN32 1-361); details: protein: recombinant; tags: N-terminal GST; dsDNA, one strand shown
T7 sequence: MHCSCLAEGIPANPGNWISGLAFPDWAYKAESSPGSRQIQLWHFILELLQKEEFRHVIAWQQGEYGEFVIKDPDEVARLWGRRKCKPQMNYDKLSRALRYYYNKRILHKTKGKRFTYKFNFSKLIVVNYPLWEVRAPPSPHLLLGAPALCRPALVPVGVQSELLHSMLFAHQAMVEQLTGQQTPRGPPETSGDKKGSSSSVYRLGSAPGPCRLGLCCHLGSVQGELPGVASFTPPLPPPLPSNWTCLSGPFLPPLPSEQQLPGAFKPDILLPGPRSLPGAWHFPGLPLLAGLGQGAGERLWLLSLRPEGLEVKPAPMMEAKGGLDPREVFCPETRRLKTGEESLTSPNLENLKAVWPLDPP
Method in brief: as §1

ETS2 = biological target: T8, ETS2 (Homo sapiens, UniProt P15036 1-469); details: protein: recombinant; tags: N-terminal GST; dsDNA, one strand shown
T8 sequence: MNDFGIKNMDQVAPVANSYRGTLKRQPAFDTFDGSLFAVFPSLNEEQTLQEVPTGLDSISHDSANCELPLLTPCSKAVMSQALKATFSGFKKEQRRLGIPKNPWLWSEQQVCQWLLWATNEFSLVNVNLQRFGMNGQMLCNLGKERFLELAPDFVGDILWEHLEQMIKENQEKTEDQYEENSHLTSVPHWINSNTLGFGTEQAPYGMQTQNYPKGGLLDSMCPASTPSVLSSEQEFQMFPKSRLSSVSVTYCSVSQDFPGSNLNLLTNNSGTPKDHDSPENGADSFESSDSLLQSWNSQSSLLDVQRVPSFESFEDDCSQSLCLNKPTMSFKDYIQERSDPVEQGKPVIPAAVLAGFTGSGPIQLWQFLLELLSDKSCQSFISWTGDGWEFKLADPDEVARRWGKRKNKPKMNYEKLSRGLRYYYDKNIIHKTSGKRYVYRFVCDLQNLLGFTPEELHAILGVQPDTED
Method in brief: as §1

SPDEF = biological target: T9, SPDEF (Homo sapiens, UniProt O95238 1-335); details: protein: recombinant; tags: N-terminal GST; dsDNA, one strand shown
T9 sequence: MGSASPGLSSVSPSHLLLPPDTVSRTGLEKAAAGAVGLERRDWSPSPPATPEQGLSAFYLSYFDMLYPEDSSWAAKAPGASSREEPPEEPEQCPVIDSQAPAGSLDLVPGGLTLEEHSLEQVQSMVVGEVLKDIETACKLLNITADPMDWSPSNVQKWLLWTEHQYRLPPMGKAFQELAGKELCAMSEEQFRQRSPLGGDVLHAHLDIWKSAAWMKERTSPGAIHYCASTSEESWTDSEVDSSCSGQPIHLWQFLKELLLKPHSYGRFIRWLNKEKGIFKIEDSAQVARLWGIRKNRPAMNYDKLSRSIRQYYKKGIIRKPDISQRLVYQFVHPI
Method in brief: as §1

ETV7 = biological target: T10, ETV7 (Homo sapiens, UniProt Q9Y603 1-341); details: protein: recombinant; tags: N-terminal GST; dsDNA, one strand shown
T10 sequence: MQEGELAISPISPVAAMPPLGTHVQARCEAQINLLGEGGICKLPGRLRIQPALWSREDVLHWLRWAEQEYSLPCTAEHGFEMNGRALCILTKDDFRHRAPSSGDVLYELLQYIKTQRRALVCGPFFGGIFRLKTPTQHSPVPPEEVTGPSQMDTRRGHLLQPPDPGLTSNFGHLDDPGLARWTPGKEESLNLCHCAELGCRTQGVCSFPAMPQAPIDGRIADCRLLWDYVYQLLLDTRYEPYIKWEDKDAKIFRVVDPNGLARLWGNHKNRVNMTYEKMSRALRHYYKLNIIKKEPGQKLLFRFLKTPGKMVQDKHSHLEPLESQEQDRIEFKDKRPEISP
Method in brief: as §1

ELF5 = biological target: T11, ELF5 (Homo sapiens, UniProt Q9UKW6-2 1-255); details: protein: recombinant; tags: N-terminal GST; dsDNA, one strand shown
T11 sequence: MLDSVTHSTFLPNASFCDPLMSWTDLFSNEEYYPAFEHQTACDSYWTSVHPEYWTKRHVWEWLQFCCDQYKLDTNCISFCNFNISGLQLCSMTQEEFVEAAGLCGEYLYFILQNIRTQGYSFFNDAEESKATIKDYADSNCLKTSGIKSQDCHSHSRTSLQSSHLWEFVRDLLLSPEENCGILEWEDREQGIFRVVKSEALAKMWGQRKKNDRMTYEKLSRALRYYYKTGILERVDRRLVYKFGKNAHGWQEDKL
Method in brief: as §1

ETV3 = biological target: T12, ETV3 (Homo sapiens, UniProt P41162-2 1-143); details: protein: recombinant; tags: N-terminal GST; dsDNA, one strand shown
T12 sequence: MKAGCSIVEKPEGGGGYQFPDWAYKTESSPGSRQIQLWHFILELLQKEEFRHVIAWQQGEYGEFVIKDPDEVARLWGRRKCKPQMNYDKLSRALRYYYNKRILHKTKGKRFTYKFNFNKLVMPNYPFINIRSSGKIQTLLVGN
Method in brief: as §1

ETV6 = ETV6 (Homo sapiens, UniProt P41212 1-452); details: protein: recombinant; tags: N-terminal GST; dsDNA, one strand shown
Sequence of ETV6 (P41212 whole entry): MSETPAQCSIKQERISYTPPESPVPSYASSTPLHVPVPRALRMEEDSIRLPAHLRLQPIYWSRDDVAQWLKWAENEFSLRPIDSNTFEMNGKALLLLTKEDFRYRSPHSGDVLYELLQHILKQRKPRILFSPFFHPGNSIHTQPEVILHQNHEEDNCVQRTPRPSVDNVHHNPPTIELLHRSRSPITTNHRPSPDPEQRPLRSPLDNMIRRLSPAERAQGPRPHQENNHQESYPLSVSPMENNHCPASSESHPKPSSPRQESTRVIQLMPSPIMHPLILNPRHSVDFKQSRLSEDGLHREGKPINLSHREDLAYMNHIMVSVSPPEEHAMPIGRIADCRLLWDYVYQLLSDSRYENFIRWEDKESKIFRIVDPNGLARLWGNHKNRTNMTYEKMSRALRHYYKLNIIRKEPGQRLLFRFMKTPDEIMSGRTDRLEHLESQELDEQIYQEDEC
Method in brief: as §1

Q: How did the binding signal (FEV) turn out when GTCTTA was run?
A: The binding signal was 1.07 fold enrichment (6-mer frequency, TF over GST control).

Q: What about the binding signal (ETV5) of the same sequence?
A: Its binding signal is 1.14 fold enrichment (6-mer frequency, TF over GST control).

Q: And the binding signal (HSF1)?
A: The binding signal was 1.35 fold enrichment (6-mer frequency, TF over GST control).

Q: And the binding signal (SPIC)?
A: The binding signal was 1.07 fold enrichment (6-mer frequency, TF over GST control).

Q: And the binding signal (ELF4)?
A: The binding signal was 1.08 fold enrichment (6-mer frequency, TF over GST control).

Q: What about the binding signal (ELK4) of the same sequence?
A: Its binding signal is 1.04 fold enrichment (6-mer frequency, TF over GST control).

Q: What about the binding signal (ETV2) of the same sequence?
A: Its binding signal is 1.14 fold enrichment (6-mer frequency, TF over GST control).

Q: And the binding signal (ELF3)?
A: The binding signal was 1.16 fold enrichment (6-mer frequency, TF over GST control).

Q: And the binding signal (CRX)?
A: Its binding signal is 1.94 fold enrichment (6-mer frequency, TF over GST control).

Q: And the binding signal (ETV1)?
A: Its binding signal is 1.15 fold enrichment (6-mer frequency, TF over GST control).

Q: And the binding signal (ERF)?
A: The binding signal was 1.12 fold enrichment (6-mer frequency, TF over GST control).

Q: What about the binding signal (ETV3L) of the same sequence?
A: The binding signal was 1.21 fold enrichment (6-mer frequency, TF over GST control).

Q: What about the binding signal (ETS2) of the same sequence?
A: Its binding signal is 1.16 fold enrichment (6-mer frequency, TF over GST control).

Q: And the binding signal (SPDEF)?
A: Its binding signal is 1.17 fold enrichment (6-mer frequency, TF over GST control).

Q: And the binding signal (ETV7)?
A: Its binding signal is 1.21 fold enrichment (6-mer frequency, TF over GST control).

Q: What about the binding signal (ELF5) of the same sequence?
A: The binding signal was 1.18 fold enrichment (6-mer frequency, TF over GST control).

Q: What about the binding signal (ETV3) of the same sequence?
A: Its binding signal is 1.23 fold enrichment (6-mer frequency, TF over GST control).

Q: What about the binding signal (ETV6) of the same sequence?
A: The binding signal was 1.11 fold enrichment (6-mer frequency, TF over GST control).
